Methyltransferases – Primary Screen for Target Class Profiling of Small Molecule Inhibitors of Methyltransferases; purified enzyme, MTase-Glo SAH luminescence; hits give low values; calls only at 40 µM; 3.9% of 25,000 active; AID 1745853, 2022; call rule not given here
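Each enzyme was assayed with SAM and its substrate. SAH formation detected by MTase-Glo luminescence; single-point 40 uM screen[…].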
Numbers without * were called inactive. Only a selection was taken, and hits are over-represented in it overall. % is set by controls: 0 for no effect and ±100 for the full control effect.

`OC[C@H]1O[C@@H](O[C@H]2[C@H](O)[C@@H](CO)O[C@@H](OCc3ccccc3)[C@@H]2O[C@@H]2OC[C@](O)(CO)[C@H]2O)[C@H](O)[C@@H](O)[C@@H]1O` gave Methyltransferases inactive.
COc1ccc2c(c1)N1C(=O)C[C@@]34C=CC[N@+]5([O-])CC[C@H]2[C@H](CC3)[C@@]145 was read as Methyltransferases inactive.
Screening COc1ccc(S(=O)(=O)N2CCCC(CN3CCOCC3)CC2)cc1 (stereo not drawn) returned Methyltransferases inactive.
For Cc1cc2c(cc1S(=O)(=O)Nc1ccc(F)c(Cl)c1)n(C)c(=O)n2C the results were Methyltransferases inactive.
CCCn1c(=O)c2cc(Cl)ccc2n2c(SCC(=O)Nc3cc(OC)cc(OC)c3)nnc12 was read as Methyltransferases inactive.
For C=C(CO)C(=O)O[C@H]1C[C@@]23O[C@@H]2CC/C(=C/[C@H]2OC(=O)C(=C)[C@H]12)CO[C@H]3O the results were Methyltransferases inactive.
O=C(Nc1cccnc1)c1ccc2c(c1)OCCN(c1cccc(OC(F)(F)F)c1)C2 was read as Methyltransferases inactive.
Screening CCCn1c(=O)c2ccc(Cl)cc2n2c(=O)n(CC(=O)Nc3ccc(C)cc3Cl)nc12 returned Methyltransferases inactive.
CC(C)(C)NS(=O)(=O)c1cncc(-c2cc(F)c3nc(N)nn3c2)c1 was read as Methyltransferases inactive.
For COc1cccc(N2C(=O)c3cc4ccccc4n3CC2(C)C(=O)NCCC(C)C)c1 (stereo not drawn) the results were Methyltransferases inactive.
For COc1c(Nc2ncc(Cl)c(N[C@H]3[C@@H](C(N)=O)[C@@H]4C=C[C@H]3C4)n2)ccc2c1CC[C@@H](N1CCOCC1)CC2 the results were Methyltransferases inactive.
For Cc1cnc(C(=O)N(C)C2CCc3nn(CC4CC4)c(=O)n3CC2)cn1 (stereo not drawn) the results were Methyltransferases inactive.
Cc1cc2c(N3CCCC3)nc(N3CCCC3)nc2n1C was read as Methyltransferases active.
Screening CC(=O)Nc1ccc(C(=O)NCc2nn(Cc3ccccc3)c3ccccc23)cc1 returned Methyltransferases inactive.
Screening COc1cc(/C=C/C(=O)O[C@@H]2C[C@@](O)(C(=O)O)C[C@@H](O)[C@@H]2O)ccc1O returned Methyltransferases inactive.
For CC(C)c1cc2c(N3CCN(C4=NCC(C)(C)S4)CC3)ncnc2s1 the results were Methyltransferases active.
`C=C[C@H]1[C@H](O[C@@H]2O[C@H](CO)[C@@H](O)[C@H](O)[C@H]2O)OC=C(C(=O)OC)[C@H]1CC(=O)O` gave Methyltransferases inactive.
For O=C(c1ccccc1Cl)N1CCCC(C(=O)N2CCC(c3ccccc3)CC2)C1 (stereo not drawn) the results were Methyltransferases inactive.
For CN(C)c1nc(NC2CCC(NCCc3ccc(Br)cc3OC(F)(F)F)CC2)nc2ccccc12 (stereo not drawn) the results were Methyltransferases active.
C=C1C(=O)OC2C1CCC(=C)C1CC(OC(C)=O)C(=C)C12 (stereo not drawn) was read as Methyltransferases active.
O=C(NCCCc1ccccc1)C1CCC(CNS(=O)(=O)c2cccc3nsnc23)CC1 (stereo not drawn) was read as Methyltransferases inactive.
CC(C)CCNC(=O)C1(C)Cn2nc(C(=O)NCc3ccccc3Cl)cc2C(=O)N1C (stereo not drawn) was read as Methyltransferases inactive.
Screening CC(C)OCCCN1C(=O)c2ccc(-c3ccco3)n2CC1(C)C(=O)NC1CCCC1 (stereo not drawn) returned Methyltransferases inactive.
Screening Cc1ccc(CNC(=O)C2(C)Cc3ccccc3C(=O)N2c2cccc(C)c2)cc1 (stereo not drawn) returned Methyltransferases inactive.
Cc1nn(-c2ccccc2)c(C)c1/C=N/N1CCN(Cc2ccccc2)CC1 was read as Methyltransferases inactive.
COc1cc2ncnc(Nc3cccc(O)c3)c2cc1OC was read as Methyltransferases inactive.
Screening COc1ccc(C2(O)CCC(N3CC[C@@H](NC(=O)CNC(=O)c4cccc(C(F)(F)F)c4)C3)CC2)cn1 (stereo partly drawn) returned Methyltransferases active.
For Cc1ccc(NC(=O)c2ncn3c2C(=O)N(C2CC2)C(C)(C(=O)NCc2ccc(F)cc2)C3)c(C)c1 (stereo not drawn) the results were Methyltransferases inactive.
CCc1nc2c(=O)n(CC(=O)NC(C)c3ccc(F)cc3)nc(C)c2s1 (stereo not drawn) was read as Methyltransferases inactive.
Screening O=C(CCCCCCC(=O)Nc1ccccc1)NO returned Methyltransferases inactive.
For CC1(C(=O)NC2CCCCC2)Cn2c(nc3ccccc32)C(=O)N1Cc1cccs1 (stereo not drawn) the results were Methyltransferases inactive.
C/C=C(\C)C(=O)O[C@H]1C=CC(=O)O[C@H]1/C=C/[C@@H](O)[C@H](C)O was read as Methyltransferases inactive.
For NC1(Cc2ccc(Cl)cc2)CCN(c2ncnc3[nH]ccc23)CC1 the results were Methyltransferases active.
For CCc1ccc(N2C(=O)c3cc4oc(C)cc4n3CC2(C)C(=O)NC2CCCCCC2)cc1 (stereo not drawn) the results were Methyltransferases inactive.
`N[C@@H](Cc1cc(I)c(Oc2cc(I)c(O)c(I)c2)c(I)c1)C(=O)O` gave Methyltransferases active.
Screening Cc1ccc(Cl)cc1NC(=O)CSc1nnc2n(CC(C)C)c(=O)c3ccccc3n12 returned Methyltransferases inactive.
COc1cccc(C(=O)Cn2nc3n(C(C)C)c(=O)c4ccc(C(=O)NCC(C)C)cc4n3c2=O)c1 was read as Methyltransferases inactive.
`COc1ccc(S(N)(=O)=O)cc1C(=O)N1CCC2(CN(C)C(=O)O2)C1` (stereo not drawn) gave Methyltransferases inactive.
For C=C(F)c1sc(CNCCCNc2cc(=O)c3ccccc3[nH]2)c(C)c1Br the results were Methyltransferases active.
COc1cccc(C(=O)NCC2CCCN(Cc3ccccn3)C2)c1OC (stereo not drawn) was read as Methyltransferases inactive.
Screening CCC(C)/C=C(C)/C=C/C1=CC2=C(Cl)C(=O)C(C)(OC(C)=O)C(=O)C2=CN1C(CCCN=C(N)N)C(=O)O (stereo not drawn) returned Methyltransferases inactive.
O=C(Nc1ccccc1)N1CCC(Cc2cnc3ccccc3c2)CC1 was read as Methyltransferases inactive.
For CC1(C(=O)NCc2ccccc2)Cn2nc(-c3ccccc3)cc2C(=O)N1CCc1ccc(Cl)cc1 (stereo not drawn) the results were Methyltransferases inactive.
CCN(CCCNC(=O)CCc1nnc2n(Cc3ccccc3)c(=O)c3ccccc3n12)c1cccc(C)c1 was read as Methyltransferases inactive.
For CCc1ccc(N2C(=O)c3c(C(=O)OC)ncn3CC2(C)C(=O)NC2CCCCCC2)cc1 (stereo not drawn) the results were Methyltransferases inactive.
`CN1CCN(c2nc3cc(C(F)(F)F)ccc3n3cccc23)CC1` gave Methyltransferases inactive.
COc1ccc(S(=O)(=O)N2CCCC(CN3CCC(C)CC3)CC2)cc1 (stereo not drawn) was read as Methyltransferases inactive.
For COCCOC1CCOC2(CCN(C(=O)c3cnccn3)CC2)C1 (stereo not drawn) the results were Methyltransferases inactive.
For Cc1cccc(CNC(=O)c2ncn3c2C(=O)N(C2CC2)C(C)(C(=O)NCc2cccc(C)c2)C3)c1 (stereo not drawn) the results were Methyltransferases inactive.

Source: PubChem BioAssay (National Center for Advancing Translational Sciences (NCATS))
